The entries come from a sample that favours hits as a whole.
FBPA Giardia inh: qHTS Assay for Inhibitors of Fructose-1,6-bisphosphate Aldolase from Giardia Lamblia; 0.71% of 290,000 active; AID 2451, 2010; purified Giardia FBPA; A8B2U2; Potency, µM (highest dose often 59.6 µM), hits mostly inhibitors; note: nearly all actives have a fitted effect of over 55% in size
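Giardia FBPA (40 nM reagent) was preincubated 10 min at RT with compound (up to 57.5 uM final), then substrate plus GAPDH/TPI/NAD/arsenate coupling system with diaphorase/resazurin was added; resorufin fluorescence (525/598 nm) was read after 20 min.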
Shiga inhibitor: A qHTS for Small Molecule Inhibitors of Shiga Toxin. Vero cells, Shiga toxin protein synthesis inhibition reporter. inhibition, % at 38.7 µM. 9.2% of 290,000 active. AID 2315, 2010; in the data active = inhibition mostly above about 28%, no sharp cut-off; inactive = mostly below about 43%
Cycloheximide cs: Cycloheximide Counterscreen for Small Molecule Inhibitors of Shiga Toxin; max response, %; 12% of 300,000 active; cell reporter, cycloheximide protein synthesis inhibition counterscreen; AID 2314, 2010; in the data active = max response mostly above about 13%, no sharp cut-off; inactive = mostly below about 14%; note: read at 38.3 µM for the half of the compounds with a filed dose
Sm TGR inh: qHTS Assay for the Inhibitors of Schistosoma Mansoni Peroxiredoxins. 3% of 360,000 active. Schistosoma mansoni thioredoxin glutathione reductase (TGR), Q962Y6. Potency, µM (series often up to 114 µM), usual class: inhibitors. purified TGR, DTNB reduction, TNB absorbance 405 nm; note: nearly all actives have a fitted effect of over 60% in size
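Kinetic colorimetric format: TGR-catalysed, NADPH-driven DTNB reduction monitored via TNB absorbance. Enzyme dispensed at 20 nM; compound exposure 15 min at room temperature before reaction start.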
TbPYK inhibitor: qHTS of Trypanosoma Brucei Inhibitors; Potency, µM (highest dose often 76.8 µM), most hits filed as inhibitors; 0.12% of 410,000 active; TbPYK enzyme, Kinase-Glo Plus ATP luminescence, 45 min; note: nearly all actives have a fitted effect of over 50% in size
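T. brucei PYK with substrate was exposed to pin-transferred compounds across a concentration series, then started with 130 uM ADP (final). After 45 min at room temperature, Kinase-Glo Plus luminescence was read, normalized and curve-fitted.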
LmPK inhibitor: qHTS Assay for Inhibitors of Leishmania Mexicana Pyruvate Kinase (LmPK) | 0.37% of 290,000 active | purified LmPK, Kinase-Glo ATP luminescence, 1 h | Potency, µM (titrated, usually from 57.5 µM), usual class: inhibitors
Target sequence (Q27686 whole entry, looked up): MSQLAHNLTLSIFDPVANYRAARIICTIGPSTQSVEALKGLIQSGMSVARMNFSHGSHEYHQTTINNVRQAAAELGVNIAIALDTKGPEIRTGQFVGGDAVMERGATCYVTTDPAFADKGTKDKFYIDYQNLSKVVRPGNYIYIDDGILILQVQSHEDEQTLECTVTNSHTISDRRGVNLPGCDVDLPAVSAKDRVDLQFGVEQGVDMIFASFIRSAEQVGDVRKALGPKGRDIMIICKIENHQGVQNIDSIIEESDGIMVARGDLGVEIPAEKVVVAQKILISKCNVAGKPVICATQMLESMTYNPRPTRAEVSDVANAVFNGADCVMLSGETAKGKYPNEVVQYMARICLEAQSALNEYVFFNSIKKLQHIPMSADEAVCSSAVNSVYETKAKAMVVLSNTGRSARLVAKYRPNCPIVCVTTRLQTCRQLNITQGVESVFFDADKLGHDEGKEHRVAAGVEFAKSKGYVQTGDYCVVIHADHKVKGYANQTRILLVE
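0.1 nM LmPK, 0.5 mM PEP, 0.1 mM ADP; 50 mM imidazole pH 7.2, 7 mM MgCl2, 50 mM KCl; 1 h RT. Kinase-Glo luminescence readout, normalized to no-enzyme (full inhibition) and uninhibited wells.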
Numbers stand for hits; [ ] = dose if it differs, or a comment. Unless noted, calls come from the whole dose curve; as a rule, active = well fitted curve in the direction sought with a large enough effect; inconclusive = small, poorly fitted or top-dose-only effect, or another doubt; inactive = no such curve, though single readings can be large; an effect the other way counts as inactive or inconclusive.

For c1ccc(N2CCN(c3nc4ccccc4[nH]3)CC2)nc1 the results were FBPA Giardia inh inactive, Shiga inhibitor 49, Cycloheximide cs 22, Sm TGR inh inactive, TbPYK inhibitor inactive and LmPK inhibitor inactive.
`CC(C)[C@H](NC(=O)[C@H](CCCCN)NC(=O)[C@@H](NC(=O)[C@@H]1CCCN1C(=O)[C@H](CCCN=C(N)N)NC(=O)[C@H](CCCN=C(N)N)NC(=O)[C@H](CCCCN)NC(=O)[C@H](CCCCN)NC(=O)CNC(=O)[C@@H](NC(=O)[C@@H]1CCCN1C(=O)[C@@H](N)CCCCN)C(C)C)C(C)C)C(=O)N[C@@H](Cc1ccc(O)cc1)C(=O)N1CCC[C@H]1C(=O)O` gave FBPA Giardia inh inconclusive, Shiga inhibitor inactive and Cycloheximide cs inactive.
Screening Nc1nc2c(ncn2[C@@H]2O[C@H](CNCC3=Cc4cc(O)ccc4OC3)[C@@H](O)[C@H]2O)c(=O)[nH]1 returned TbPYK inhibitor inactive.
Screening COc1ccc(-c2cc(NCc3ccc(C)cc3)n3cnnc3n2)cc1 returned Sm TGR inh inactive and TbPYK inhibitor inactive.
Screening Cc1ccc(-n2ncc(C(=O)NCCN3CCC(Cc4ccccc4)CC3)c2C2CCN(C(=O)OC(C)(C)C)CC2)cc1 returned Sm TGR inh inactive and TbPYK inhibitor inactive[15.4 µM].
For c1coc(-c2nn3c(-c4ccco4)nnc3s2)c1 the results were FBPA Giardia inh inactive, Shiga inhibitor inactive, Cycloheximide cs 10.3, Sm TGR inh 14.1µM, TbPYK inhibitor inactive and LmPK inhibitor inactive.
For CCOc1ccccc1Nc1nnc(-c2cc3cc(OC)ccc3oc2=O)s1 the results were Sm TGR inh inactive and TbPYK inhibitor inactive.
`COc1cc(NC(=O)COCc2cc(-c3ccc4c(c3)OCO4)on2)c(OC)cc1Cl` gave Sm TGR inh inactive and TbPYK inhibitor inactive.
O=C(N/N=C/c1cccc(O)c1)NC1CCCCC1 was read as FBPA Giardia inh inactive, Shiga inhibitor 89.3, Cycloheximide cs inactive, Sm TGR inh inactive, TbPYK inhibitor inactive and LmPK inhibitor inactive.
COC(=O)c1ccc(CSc2nc3c([nH]c4ccccc43)c(=O)n2-c2cccc(Cl)c2)o1 was read as Sm TGR inh inactive and TbPYK inhibitor inactive.
`CCCS(=O)(=O)NC(=O)C1(C)CCCN(C(=O)c2cc(-c3cccs3)oc2C)C1` (stereo not given) gave TbPYK inhibitor inactive.
`CCN1C(=O)[C@H]2[C@H]3[C@H](O)[C@H](O)C/C(=N/OC/C=C(\C)CCC=C(C)C)[C@H]3CC[C@@H]2C1=O` gave FBPA Giardia inh inactive[12.9 µM].
For COc1cc(C)ccc1OCCOc1ccccc1Cl the results were FBPA Giardia inh inactive, Shiga inhibitor 60.8, Cycloheximide cs 31.3, Sm TGR inh inactive, TbPYK inhibitor inactive and LmPK inhibitor inactive.
For CCOc1c2ccc(C(=O)NCCc3cccs3)cc2nn1CC the results were FBPA Giardia inh inactive, Shiga inhibitor 89, Cycloheximide cs 48, Sm TGR inh inactive, TbPYK inhibitor inactive and LmPK inhibitor inactive.
`CCc1ccc(NC(=O)C(C)OC(=O)Cn2[nH]c(=O)c3ccccc3c2=O)cc1` (stereo not given) gave TbPYK inhibitor inactive.
Screening CCCCNC(=O)C1(C)CCN1C(=O)c1cc(OC)ccc1Br (stereo not given) returned TbPYK inhibitor inactive.
`Oc1ccc(Br)cc1C1C=C(c2ccc3c(c2)OCO3)NC(c2ccc(F)c(Br)c2)N1` (stereo not given) gave Shiga inhibitor 93.2 and Cycloheximide cs 54.5.
S=C(NCc1cccnc1)Nc1cccc(Cl)c1 was read as FBPA Giardia inh inactive, Shiga inhibitor inactive, Cycloheximide cs inactive, Sm TGR inh 32µM, TbPYK inhibitor inactive and LmPK inhibitor inactive.
O=C(Nc1nc(-c2ccc(F)cc2)cs1)C1CCCO1 (stereo not given) was read as FBPA Giardia inh inactive, Shiga inhibitor 103.7, Cycloheximide cs 42.0, Sm TGR inh inactive, TbPYK inhibitor inactive and LmPK inhibitor inactive.
`CCOc1ccc(C(=O)NCc2cccs2)cc1` gave FBPA Giardia inh inactive, Shiga inhibitor 83, Cycloheximide cs inactive, Sm TGR inh inactive, TbPYK inhibitor inactive and LmPK inhibitor inactive.
Screening CCCC(=O)NC(Oc1ccc(C(C)=O)cc1)C(Cl)(Cl)Cl (stereo not given) returned FBPA Giardia inh inactive, Shiga inhibitor inactive, Cycloheximide cs inactive, Sm TGR inh 28.2µM, TbPYK inhibitor inactive and LmPK inhibitor inactive.
For S=C(NCc1cccnc1)Nc1cc(Cl)cc(Cl)c1 the results were FBPA Giardia inh inactive, Shiga inhibitor inactive, Cycloheximide cs inactive, Sm TGR inh 28µM, TbPYK inhibitor inactive and LmPK inhibitor inactive.
Nc1nc(CCOc2ccc(F)cc2)cs1 was read as FBPA Giardia inh inactive, Shiga inhibitor 153.8, Cycloheximide cs 33.4, Sm TGR inh inactive, TbPYK inhibitor inactive and LmPK inhibitor inactive[11.5 µM].
For N#Cc1nc(-c2ccccc2Cl)oc1N1CCOCC1 the results were FBPA Giardia inh inactive, Shiga inhibitor inactive, Cycloheximide cs 16.5, Sm TGR inh inactive, TbPYK inhibitor inactive and LmPK inhibitor inactive.
Screening O=C(COc1ccc2ccccc2c1)N1CCCC1 returned FBPA Giardia inh inactive, Shiga inhibitor 78.9, Cycloheximide cs 39.8, Sm TGR inh inactive, TbPYK inhibitor inactive and LmPK inhibitor inactive.
`Cc1ccc(S(=O)(=O)N2CCCCC2)cc1C(=O)N1C(C)CCCC1C` (stereo not given) gave TbPYK inhibitor inactive.
Screening O=C(CSc1nnc2ccccn12)N1CCc2ccccc2C1 returned FBPA Giardia inh inactive, Shiga inhibitor 136, Cycloheximide cs 29, Sm TGR inh inactive, TbPYK inhibitor inactive and LmPK inhibitor inactive.
For O=C(NN=C1CCCCCC1)c1cccnc1 the results were FBPA Giardia inh inactive, Shiga inhibitor 84, Cycloheximide cs 31, Sm TGR inh inactive, TbPYK inhibitor inactive and LmPK inhibitor inactive.
For COc1cc(NC(=O)CSc2nccn2C)cc(OC)c1OC the results were Sm TGR inh inactive and TbPYK inhibitor inactive.
`CCN(CC)Cc1cc(CCNC(=O)c2ccc(Cl)cc2)ccc1O` gave FBPA Giardia inh inactive, Shiga inhibitor inactive, Cycloheximide cs 17.4, Sm TGR inh inactive, TbPYK inhibitor inactive and LmPK inhibitor inactive.
Screening O=C(c1ccc(=O)oc1)N1CCCc2ccccc21 returned FBPA Giardia inh inactive, Shiga inhibitor 76, Cycloheximide cs 51, Sm TGR inh inconclusive, TbPYK inhibitor inactive and LmPK inhibitor inactive.
Screening COc1ccc(CNC(=S)Nc2cccc(Cl)c2)cc1 returned TbPYK inhibitor inactive.
